Screening data deposited in PubChem by Buhrlage Lab, Dana-Farber Cancer Institute and Novartis Institutes for BioMedical Research (Cambridge, Mass).
In the library only some 11% were active in any assay of this set; here they are far more common.
USP30 block: inhibitors of human USP30 deubiquitinase | purified USP30, Ub-rhodamine cleavage fluorescence | inhibition, % at 25 µM | Ubiquitin carboxyl-terminal hydrolase 30 (Homo sapiens), Q70CQ3 | 47,000 compounds, 5.3% hits
USP17 block: inhibitors of human USP17 deubiquitinase; purified USP17, Ub-rhodamine cleavage fluorescence, 3 h; inhibition, % at 50 µM; 47,000 compounds, 6.5% hits
USP28 block: inhibitors of human USP28 deubiquitinase; Ubiquitin carboxyl-terminal hydrolase 28 (Homo sapiens), Q96RU2; purified USP28, Ub-rhodamine cleavage fluorescence, 30 min; inhibition, % at 25 µM; 47,000 compounds, 3% hits
OTUD3 inh: inhibitors of human OTUD3 deubiquitinase; OTU domain-containing protein 3 (Homo sapiens), Q5T2D3; purified OTUD3, Ub-rhodamine fluorescence, 2 h; inhibition, % at 25 µM; 47,000 compounds, 0.7% hits; AID 1645858, 2021
Target sequence (Q5T2D3 whole entry, looked up, the tested form may be a part): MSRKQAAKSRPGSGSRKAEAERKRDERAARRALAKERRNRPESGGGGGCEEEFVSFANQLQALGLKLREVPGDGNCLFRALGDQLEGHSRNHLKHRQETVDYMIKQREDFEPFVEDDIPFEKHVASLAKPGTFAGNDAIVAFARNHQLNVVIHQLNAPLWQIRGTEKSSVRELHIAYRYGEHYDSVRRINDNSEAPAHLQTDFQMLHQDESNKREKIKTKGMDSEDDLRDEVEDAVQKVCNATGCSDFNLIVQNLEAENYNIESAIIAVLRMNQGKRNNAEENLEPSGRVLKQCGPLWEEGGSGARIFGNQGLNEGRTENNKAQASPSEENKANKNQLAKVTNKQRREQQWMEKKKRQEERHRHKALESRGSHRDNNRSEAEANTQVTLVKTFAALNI
Numbers without * were called inactive; · = no result given. Cut-off read from the data, not from the text of the source: active = inhibition above about 30%; inactive = the rest.

SMILES	USP30 block	USP17 block	USP28 block	OTUD3 inh
COc1cccc(C2CC(c3ccc(F)cc3)=NC3(CCN(C)CC3)N2)c1O (stereo not drawn)	-51.8	-5.7	-12.1	-18.2
COc1ccc2c(ccn2CC(=O)NC(C)CCc2ccccc2)c1 (stereo not drawn)	-15.7	0.5	1.7	7.1
COc1cccc(Cn2nc3n(CC(C)C)c(=O)c4ccc(C(=O)NC(C)C)cc4n3c2=O)c1	30.3*	17.6	3.8	12.8
O=C(c1cc(=O)[nH]c2ccccc12)N1CCc2ccccc21	-6.9	-7.5	-4.2	-2.7
Cc1ccc(CNC(=O)Cn2c(N3CCCCC3)nc(C)cc2=O)cc1	35.9*	40.6*	22.9	15.6
COCCN1C(=O)c2ccccc2C(C(=O)NCC(O)c2ccccc2)C12CCCCC2 (stereo not drawn)	5.5	3.0	1.8	4.1
O=C1CC(c2ccco2)Cc2[nH]c(=O)c(-c3nc(-c4ccc(Cl)cc4)cs3)cc21 (stereo not drawn)	-336.9	6.3	-4.8	37.9*
Cc1cccc(NC(=O)CN2C(=O)COc3cc(S(=O)(=O)N4CCCC4)ccc32)c1C	60.0*	18.9	20.6	11.2
COc1ccc(NC(C)=O)cc1S(=O)(=O)N(CC(=O)Nc1ccc(C)cc1)CC(=O)Nc1ccc(C)cc1	19.3	33.6*	-8.2	-5.2
O=C(CC1(c2ccccc2)C2CC3CC(C2)CC1C3)NCC(O)CO (stereo not drawn)	21.2	13.7	8.5	10.0
CCOC(=O)c1ccc(S(=O)(=O)N2CCC(C(=O)OC(C)C(=O)Nc3cccc([N+](=O)[O-])c3)CC2)cc1 (stereo not drawn)	82.7*	7.5	42.4*	14.7
CC(=O)N1CCc2cc(S(=O)(=O)NCCC(=O)Nc3cccc(C)c3C)ccc21	63.7*	33.7*	11.9	8.9
COC(=O)c1ccc(CNC(=O)c2cc3ccccc3oc2=O)cc1	·	62.1*	·	2.5
FC(F)(F)c1cccc(Nc2nc(-c3ccccn3)nc3ccccc23)c1	52.0*	74.5*	88.2*	-4.3
O=C(Nc1ccc(-n2cccc2)cc1)c1ccc(Cl)cc1Cl	-46.3	15.2	18.6	12.0
O=C(Cc1cccc(F)c1)N1CCC(c2nc(-c3ccccc3)no2)CC1	-5.8	2.9	-5.4	-1.7
Cc1cnnn1-c1ccc(C(=O)Nc2ccc(Cl)cc2Cl)cc1	80.8*	84.4*	36.9*	23.3
COc1ccccc1CNC(=O)c1cc(OCc2ccccc2)nc2ccccc12	·	57.1*	·	3.2
Cc1ccccc1C(=O)N1CCC2(CC1)OCCN2S(=O)(=O)c1ccccc1	-13.2	-0.1	-7.0	-2.7
O=C(Nc1cccc(N2CCCS2(=O)=O)c1)c1cccc(C(F)(F)F)c1	-18.9	-13.7	-4.8	-7.8
O=C(Nc1cccnc1)c1ccc(Oc2ccccc2)cc1	19.3	-4.4	43.5*	2.5
O=C(/C=C/c1ccccc1)Nc1nc(-c2ccccc2)c(-c2ccccc2)s1	21.5	10.7	15.7	11.4
O=[N+]([O-])c1ccc(N2CCc3nc(-c4ccccn4)ncc3C2)cc1	77.3*	70.4*	8.1	-6.1
CC(C)CCn1c(=O)c2ccccc2n2c(CCC(=O)NC3CCCCCC3)nnc12	49.6*	41.5*	16.2	37.9*
Cc1cccc(C(=O)NC(Cc2ccccc2)c2nc3ccccc3n2C)c1 (stereo not drawn)	44.5*	·	10.3	14.4
SMILES	USP30 block	USP17 block	USP28 block	OTUD3 inh
COc1ccc(OCC(=O)Nc2cc(F)c3nc(N4CCOCC4)ccc3c2)cc1	-64.9	10.0	0.4	-36.1
O=C(COc1ccccc1)NCc1noc(C2CCCC2)n1	18.7	16.7	5.8	11.1
NC(=O)COC(=O)c1cccnc1Nc1cccc(C(F)(F)F)c1	-44.1	-13.2	16.5	-13.6
Cc1ccc2nc(-c3cc4ccc(C)c(C)c4[nH]c3=O)c(NC3CCCC3)n2c1	-17.9	41.3*	-2.3	-8.1
C[C@@H](O)CNC(=O)c1ccc2nc(-n3cccc3)sc2c1	-138.1	-27.2	-20.7	-24.4
O=C1CC(c2ccccc2)Cc2nc(Nc3cc(Cl)cc(Cl)c3)ncc21 (stereo not drawn)	-4.8	32.9*	-8.8	5.7
COc1ccc(S(=O)(=O)N2CCC(c3nc4ccc(-c5ccncc5)cn4n3)CC2)cc1	10.7	7.2	9.8	0.7
N#Cc1cccc(NC(=O)c2ccc(S(=O)(=O)N3CCOCC3)cc2)c1	8.9	10.7	5.9	6.9
Cc1cc(O)cc(Oc2cc(C)cc(O)c2)c1	30.3*	4.0	18.7	3.4
Cc1ccc(O)c(C(=O)c2cc(-c3nc4ccccc4[nH]3)c(=O)n(Cc3ccc(Cl)cc3)c2)c1	-10.6	3.3	-4.3	-1.0
CC(C(=O)NCCc1ccc(S(N)(=O)=O)cc1)n1sc2ccccc2c1=O (stereo not drawn)	38.5*	-0.2	15.9	24.5
COc1ccccc1-c1nc(-c2cn(-c3ccc(C)cc3)nn2)no1	10.9	62.4*	1.4	10.9
O=C(Cn1cc(S(=O)(=O)Cc2ccc(Cl)cc2)c2ccccc21)N1CCCCC1	75.0*	3.3	1.1	0.8
CS(=O)(=O)NC[C@H]1OC[C@@H]2CCN(Cc3cccc(F)c3)C[C@@H]21	10.1	-7.8	2.4	3.3
O=C(CSc1cn(CC(=O)N2CCCCC2)c2ccccc12)NCCc1ccccc1	-0.2	-13.4	-8.7	-4.6
CC1CC(=O)c2c(O)cccc2O1 (stereo not drawn)	12.4	0.4	3.7	6.6
COc1ccc(Cn2c(Oc3ccccc3C)nc3c2c(=O)n(C)c(=O)n3C)cc1	32.1*	27.0	12.9	20.1
Fc1ccc(N2CCN(c3ncnc4nc[nH]c34)CC2)cc1	6.7	-2.2	-13.3	3.3
Cc1ccc(CCNC(=O)Cn2cnc3c(nc4n3CCCCC4)c2=O)cc1	-8.0	1.8	-1.0	-9.4
CCCC(=O)N(Cc1ccccc1)c1nnc(C23CC4CC(CC(C4)C2)C3)s1	12.0	8.4	12.1	9.9
Cc1cn2c(=O)c(C(=O)Nc3cccc(C)c3C)cnc2s1	-3.1	0.4	-6.6	0.1
CCOc1cc(CN2C[C@@H](c3ccccc3)[C@H](c3ccn[nH]3)C2)ccc1OC	-6.9	-13.3	-9.9	-5.3
Cc1c(C)n(C)c2ccc(C(=O)N3CCN(c4ccccn4)CC3)cc12	-105.0	-17.9	-24.9	-30.8
CCc1[nH]c(=O)cc2cc(OC)c(OC)cc12	81.7*	94.4*	96.8*	92.2*
Cc1cccc(OCCCn2c(CN(C)C(=O)c3ccco3)nc3ccccc32)c1	-1.6	-14.2	-9.7	-7.1
CCOC(=O)c1ccc(-c2ccc3ccccc3c2)nc1C	-0.6	-10.1	-2.2	-2.4
Cc1ccc2[nH]c(=O)c(CN(CC3COCCO3)C(=O)Nc3ccccc3F)cc2c1 (stereo not drawn)	37.5*	13.2	7.4	18.5
COc1ccc(N(C(=O)CCCC(=O)Nc2ccccn2)C(C(=O)NC2CCCCC2)c2ccc(Cl)cc2)c(OC)c1 (stereo not drawn)	19.2	0.1	-10.0	0.5
